This is a sample that favours compounds with a hit; in the whole collection about 12% have one here.
BAZ2B inh: qHTS Assay for Inhibitors of BAZ2B. AlphaScreen BAZ2B-H3K14Ac peptide displacement. Potency, µM (highest dose often 114 µM), for the others: at the top dose activity change, negative = inhibition, hits mostly inhibitors. hit rate 4.4% among 360,000; note: % is set by controls: 0 for no effect and ±100 for the full control effect; nearly all actives have a fitted effect of over 60% in size
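AlphaScreen luminescence quantifies BAZ2B engagement of H3K14Ac peptide; the protein and biotinylated peptide are both at 50 nM final, buffer PBS pH 7.4 with 0.01% Tween-20, all steps at room temperature.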
HP1b chromo inh: HTS for Inhibitors of HP1-beta Chromodomain Interactions with Methylated Histone Tails | AlphaScreen HP1-beta / biotin-H3K9me3 peptide binding | Potency, µM (doses to about 114 µM), inactives show at the highest dose activity change, negative = inhibition, usual class: inhibitors | hit rate 0.56% among 390,000 | AID 540317, 2011; note: nearly all actives have a fitted effect of over 70% in size
Target sequence (P83916 whole entry, looked up): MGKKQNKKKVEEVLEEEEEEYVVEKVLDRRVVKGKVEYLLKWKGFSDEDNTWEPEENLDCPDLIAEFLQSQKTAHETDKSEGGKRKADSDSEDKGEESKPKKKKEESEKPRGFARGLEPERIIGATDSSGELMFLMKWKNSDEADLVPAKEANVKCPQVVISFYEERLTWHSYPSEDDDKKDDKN
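AlphaScreen: HP1-beta (50 nM) preformed 30 min with biotin-H3(1-18)K9me3 peptide (50 nM) in PBS pH 7.4, 0.01% Tween-20. Compound added for 30 min at RT, then streptavidin donor/nickel chelate acceptor beads (10 ug/mL) for 30 min.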
Sfp PPTase inh: qHTS Assay for Inhibitors of Bacillus subtilis Sfp phosphopantetheinyl transferase (PPTase) | 4'-phosphopantetheinyl transferase ffp (Bacillus subtilis), Q9F4F7 | Biochemical Sfp PPTase activity, qHTS | Potency, µM, for inactives: largest response in the series, negative = inhibition, hits mostly inhibitors | hit rate 3.5% among 310,000 | AID 1490, 2009;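 note: the enzyme is Sfp with the accession as filed and its product quenches rhodamine fluorescence; 0% = enzyme reaction without inhibitor and -100% = no enzyme wells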
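With Hepes-Na pH 7.6 buffer containing 10 mM MgCl2, Sfp (15 nM) modified BHQ-2-YbbR (12.5 uM) using rhodamine-CoA (5 uM). Two reads 30 minutes apart at 525/598 nm yielded each well's rate.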
JMJD2A Tudor: qHTS Assay for Inhibitors of JMJD2A-Tudor Domain. Lysine-specific demethylase 4A (Homo sapiens), O75164. AlphaScreen JMJD2A-Tudor / H3K4me3 peptide binding. Potency, µM (doses to about 114 µM), for inactives: top-dose activity change, negative = inhibition, usual class: inhibitors. hit rate 4.4% among 390,000. AID 504339, 2011; note: % is set by controls: 0 for no effect and ±100 for the full control effect; nearly all actives have a fitted effect of over 50% in size
G9a inh: qHTS Assay for Inhibitors of Histone Lysine Methyltransferase G9a; Histone-lysine N-methyltransferase EHMT2 (Homo sapiens), Q96KQ7; G9a H3K9 monomethylation, AlphaScreen, 2 h; Potency, µM (doses to about 102 µM), for the others: top-dose activity, negative = inhibition, hits mostly inhibitors; hit rate 8.8% among 350,000; AID 504332, 2011; note: % is set by controls: 0 for no effect and ±100 for the full control effect; nearly all actives have a fitted effect of over 75% in size
Target sequence (Q96KQ7 913-1193 limits assumed): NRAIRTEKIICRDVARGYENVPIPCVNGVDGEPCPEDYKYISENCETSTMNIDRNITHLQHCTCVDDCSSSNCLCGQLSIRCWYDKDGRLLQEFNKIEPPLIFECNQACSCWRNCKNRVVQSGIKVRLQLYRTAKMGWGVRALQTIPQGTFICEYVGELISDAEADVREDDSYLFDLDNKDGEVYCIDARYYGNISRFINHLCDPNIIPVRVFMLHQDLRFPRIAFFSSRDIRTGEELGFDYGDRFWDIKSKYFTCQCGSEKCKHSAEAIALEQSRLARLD
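Methyltransferase reactions run at room temperature for 2 h (20 nM enzyme, 500 nM biotin-H3K9 peptide, 20 uM SAM) after a 15 min compound preincubation; product detected by AlphaScreen beads and anti-H3K9me1 antibody.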
Active calls of the source: *; ? = inconclusive; . = no result given; [ ] = remark or other dose. Calls come from the whole dose curve; as a rule, active = well fitted curve in the direction sought with a large enough effect; inconclusive = small, poorly fitted or top-dose-only effect, or another doubt; inactive = no such curve, though single readings can be large; an effect the other way counts as inactive or inconclusive. Potency is the fitted concentration of half-maximal effect.

SMILES	BAZ2B inh	HP1b chromo inh	Sfp PPTase inh	JMJD2A Tudor	G9a inh
C/C=C(\C)C(=O)OC1C(C)=C2C(C1OC(=O)CCCCC)C(C)(OC(C)=O)CC(OC(=O)CCC)C1(O)C2OC(=O)C1(C)O (centres undefined)	56µM*	.	28%	.	?
Cc1ccc(N2C(=O)NC(=O)/C(=C/c3ccoc3)C2=O)cc1	7.9µM*	10µM*	25µM*	10µM*	.
CCc1ccc(NC(=O)C(C)OC(=O)c2c(C)nn(Cc3ccccc3)c2Cl)cc1 (centres undefined)	-2%	27%	10%	-5%	-9%
CN1CN=C(N[N+](=O)[O-])N(Cc2ccco2)C1	-31%	35%	10%	-11%	-9%[59 µM]
Cc1cc(/C=C2\C(=O)NC(=O)N(c3ccccc3)C2=O)c(C)n1-c1ccc(C(=O)O)c(Cl)c1	?	5%	-21%	-26%	45µM*
Cc1ccc2c(c1)CC1(CN2C)C(=O)NC(=O)N(CCc2ccccc2)C1=O (centres undefined)	-4%	47%	-27%	2%	7.9µM*
COc1ccc2c(c1)c(=O)c(C(=O)c1ccc(Cl)cc1)cn2CC(=O)Nc1ccc2c(c1)OCCO2	-1%	52%	.	-3%	19%[59 µM]
C#C[C@]1(O)CC[C@H]2[C@@H]3CCC4=CC(=O)CC[C@]4(C)[C@H]3CC[C@@]21C	-9%	44%	-8%	-5%	?
CN1C(=O)C(Cc2ccc(OCc3ccccc3)cc2)C(=O)N(C)C1=O	-20%	46%	-27%	-12%	79µM*
CCN(CC)c1ccc(/C=C2\C(=O)NC(=O)N(Cc3ccco3)C2=O)cc1	50µM*	-12%	?	?	?
CC(C)c1ccc(-n2c(O)c(/C=N/NC(=O)c3ccccc3O)c(=O)[nH]c2=S)cc1	50µM*	20%	-30%	79µM*	.
O=C(/C=C/c1ccccc1)NC(=S)N1C[C@H]2C[C@H](C1)c1cccc(=O)n1C2	-2%	9%	-15%	-24%	32µM*
CC(=O)Nc1c(I)c(C(=O)O)c(I)c(N(C)C(C)=O)c1I	.	.	29%	.	?
CC1NCCC2(O)CCCCC12 (centres undefined)	-1%	32%	3%	-14%	.
COC(=O)C1=C(c2cccc(OC)c2OC)C[C@@H]2CC[C@H]1N2C(=O)NCCCOC(C)C	.	43%	.	-14%	.
c1cc(N2CCCC3(CCNCC3)C2)ccn1	.	.	-19%	.	-5%[12.7 µM]
C[C@]12CCC3C(CC[C@H]4C[C@@H](O)CC[C@]34C)C1CC[C@@H]2N (some centres undefined)	.	22%	.	-23%	.
CC1=CC(=C2C(=O)NC(=O)NC2=O)C=C(C(F)(F)F)N1Cc1ccccc1	-13%	33%	1%	-12%	.
CCc1nn2c(=O)c(F)c(N3CCNCC3)nc2s1	.	.	.	-5%	.
Cc1cc(/C=C2/C(=O)NC(=O)N(C)C2=O)c(C)n1-c1ccccc1	-13%	49%	0%	-27%	?
Cc1cccc(-n2c(-c3ccco3)nc3ccccc3c2=O)n1	-2%	34%	20%	-6%[57.1 µM]	9%[12.7 µM]
CCOC(=O)C1=C(C)c2ccccc2OC1(C(=O)OCC)c1ccccc1 (centres undefined)	.	75%	10%	9%	21%
CN1C(=O)N(C)C(=O)C2(Cc3cc([N+](=O)[O-])ccc3N3CCN(C(=O)c4ccccc4)CC32)C1=O (centres undefined)	-5%	-4%	8%	-14%	11%
CC(C(=O)c1c[nH]c2ccccc12)N1CCOCC1 (centres undefined)	-3%	47%	15%	-9%	7%
Cn1cccc1/C=C1\C(=O)NC(=O)N(Cc2ccccc2)C1=O	50µM*	?	-1%	?	?
SMILES	BAZ2B inh	HP1b chromo inh	Sfp PPTase inh	JMJD2A Tudor	G9a inh
CCC(=NCCN1CCOCC1)c1c(O)n(-c2ccccc2C)c(=O)[nH]c1=O	-37%	73%	-26%	-25%	28µM*
Cn1cccc1CN1CCN(C(=O)COc2ccccc2)CC1	45µM*	?	-15%	7.1µM*	?
O=C1NC(=O)N(CCNc2ncc(C(F)(F)F)cc2Cl)C(=O)C1Cc1ccc(Cl)cc1 (centres undefined)	-15%	20%	?	-8%	50µM*
CC(=O)OCOCC(=O)OCO[P+](=O)C(OCOC(C)=O)c1cc([N+](=O)[O-])ccc1Oc1ccc(Br)cc1 (centres undefined)	.	.	18%	.	14%[59 µM]
C=CCC1(CC)C(=O)NC(=S)NC1=O	.	10%	.	-12%	.
COc1ccc(OC)c(CN2CCN(C(=O)COc3cccc(C)c3)CC2)c1	?	?	?	3.5µM*	7.1µM*

Bioassay records: PubChem BioAssay, National Center for Advancing Translational Sciences (NCATS)
